Compound activity (PubChem BioAssay)
ALR H2O2 inh: human ALR oxidase inhibition via reduced H2O2; purified ALR, DTT oxidation, H2O2 HRP-luminol luminescence; AID 485317; inhibition, % (no concentration beside the values); 290,000 tested, 3.8% active; P55789;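 active means mean replicate inhibition above about 79%, with every replicate also reaching it, limit read from the data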
N-glyco inh: blocks N-linked glycosylation in D54 reporter cells | D54 ERlucT glycosylation luciferase reporter, 24 h; percent of 100 nM tunicamycin response | reporter increase, % at 12.5 µM | 360,000 tested, 0.23% active;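 active means mean luciferase reporter signal, scaled so untreated is 0 and the glycosylation-blocking control 100, at or above a set limit in every replicate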;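 further: luciferase carries N-glycosylation sites so blocking glycosylation raises the light; 0% = median of neutral control wells and 100% = median of 100 nM tunicamycin wells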
NSD2 inh: inhibitors of human histone methyltransferase NSD2; O96028; NSD2 peptide methylation, AlphaScreen, 120 min; inhibition, % at 12.5 µM; 310,000 tested, 0.54% active; AID 743445; in the data active means inhibition above about 50%
CDK5 inh: blocks human CDK5/p35 kinase activity | 330,000 tested, 0.01% active | AID 488839 | Recombinant CDK5/p35, ADP-Glo luminescence, 60 min | inhibition, % at 10 µM | Q00535+Q15078;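 active means highest replicate inhibition of at least 50% and at least 75% of replicates reaching 50%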;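 further: plate controls were DMSO neutral control for no effect and GW8510 at 10 µM for full effect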
SUMO Mot1 rescue: blocks SUMOylation pathway, rescuing yeast Mot1-301 growth; S. cerevisiae Mot1-301 growth rescue, ATP luminescence, 38.5C; percent above DMSO median, 100 means doubled; growth rescue, % at 18.8 µM; AID 2716; 320,000 tested, 1% active;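 active means every valid replicate shows activation above 250% relative to neutral control wells; inactive means the rest, any valid replicate at or below 250%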;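 further: OY570 slx delta 5 strain wells were the positive control but not used for scaling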
Casp6 inh: caspase-6 (human) enzyme inhibition; P55212; inhibition, % at 12.5 µM; 350,000 tested, 0.53% active; purified caspase-6, Z-VEID-R110 cleavage fluorescence;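 active means mean inhibition across replicates at least about 35%, with every replicate also reaching that limit, limit read from the data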;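 further: 0% = median of neutral control wells and 100% = no fluorescence left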
Mot1 SUMO dose: SUMO pathway inhibitors in yeast Mot1-301 growth | shares compounds with SUMO Mot1 rescue | S. cerevisiae Mot1-301 galactose growth, ATP luminescence, 24 h; -100 = growth of slx-deleted rescue strain | growth activity, percent, % at 42 µM | 2,300 tested, under 10 active | AID 493004;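 active means Signal drops as the depositor expects, and the fitted half-maximal dose is no more than ten times the top valid tested dose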;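 further: more negative values mean stronger growth rescue toward the control strain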
CASP1 counter: selectivity counter-screen: inhibitors of human caspase-1. shares compounds with Casp6 inh. purified caspase-1, Z-YVAD-R110 cleavage fluorescence. activity change, negative = inhibition, % at 35 µM. 100 tested, under 10 active. AID 743289;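 active means compounds lowering fluorescence whose fitted half-maximal concentration is no more than twice their top tested dose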
Alpha artifact: AlphaScreen assay artifact in NSD2 counter-screen; shares compounds with NSD2 inh; AlphaScreen artifact counterscreen, preloaded methylated H4 peptide; AC35, µM (series often up to 10 µM), for the others: at the highest dose activity change, negative = signal loss; 1,500 tested, 9.4% active; call rule not given here
* marks the source's active call; other numbers are inactive results; u = inconclusive; x = no result given. In the library only some 3.9% were active in any assay of this set; here they are far more common.

SMILES | ALR H2O2 inh | N-glyco inh | NSD2 inh | CDK5 inh | SUMO Mot1 rescue | Casp6 inh | CASP1 counter | others
CCCCN(C(=O)c1cccc(-n2cccc2)c1)c1c(N)n(Cc2ccccc2)c(=O)[nH]c1=O | 0 | 1 | 0 | 0 | -7 | 57* | -1
Cc1ccccc1C(=O)OC1OC(=O)C(Cl)=C1Nc1ccc(C(=O)O)cc1 (configuration not stated) | 6 | 2 | -3 | 0 | 75 | 0 | x
CC(=O)N1[C@@H](CO)[C@@H](c2ccccc2)C12CN(S(=O)(=O)c1ccccc1)C2 | x | x | x | x | x | 1 | x
C[C@H](CO)N1C[C@H](C)[C@H](CN(C)Cc2ccc(-c3ccccc3)cc2)Oc2ccc(NC(=O)NC3CCCCC3)cc2CC1=O | x | x | x | x | x | -2 | x
CC=Cc1ccc2n(c1=O)C[C@H]1[C@H](CO)[C@@H](C(=O)NCCN3CCCC3)N(C(=O)NCCC)[C@@H]21 (mixture of isomers) | x | x | x | x | x | 0 | x
CCn1c(SC(=O)NC2CCCCC2)nnc1-c1cccs1 | 60 | 10 | 59* | 1 | 525* | x | x | Mot1 SUMO dose=0;Alpha artifact=-1%
COc1ccc(S(=O)(=O)Nc2cc(Sc3ncn[nH]3)c(O)c3ccccc23)cc1 | x | x | 165* | x | x | x | 3
O=C1CSC(c2ccccc2)N1c1ccc(-c2ccccc2)cc1 (configuration not stated) | x | x | x | x | x | 3 | x
CCC(=O)N1C[C@@H](C)[C@@H](OC)CN(C)C(=O)c2cc(NC(=O)C3CCCCC3)ccc2OC[C@@H]1C | x | x | x | x | x | 3 | x
COc1ccc(-n2nnnc2-c2cnc(N3CCCC3)nc2C(F)(F)F)cc1 | -3 | 3 | 52* | 0 | 34 | x | x | Alpha artifact=2%
CN(C)C(=O)C[C@@H]1C[C@@H]2c3cc(NC(=O)C4CCC4)ccc3O[C@@H]2[C@H](CO)O1 | x | x | x | x | x | 1 | x
CC=Cc1ccc2n(c1=O)C[C@@H]1[C@@H](CO)[C@H](C(=O)N[C@H](C)c3ccccc3)[C@H]2N1CC (mixture of isomers) | x | x | x | x | x | 1 | x
O=C(O)Cc1ccc(-n2cccc2)cc1 | 8 | -1 | 117* | -11 | 111 | 70* | -1 | Alpha artifact=-4%
COc1ccc(S(=O)(=O)N(C)C[C@H]2OCCCC[C@H](C)Oc3ccc(NS(=O)(=O)c4ccc(F)cc4)cc3C(=O)N([C@@H](C)CO)C[C@H]2C)cc1 | x | x | x | x | x | 0 | x
CCOC(=O)[C@H](Cc1c[nH]c2ccccc12)NC(=O)CN=[N+]=[N-] | x | x | x | x | x | 38* | -1
O=C(O)C1Nc2c(Cl)cc(Cl)c(Cl)c2C2C=CCC12 (configuration not stated) | x | 0 | 13 | 0 | -22 | 40* | 21
CCCN(C)C[C@@H]1OCCCC[C@H](C)Oc2ccc(NC(=O)Nc3ccc(F)cc3)cc2C(=O)N([C@H](C)CO)C[C@@H]1C | x | x | x | x | x | -1 | x
Oc1cc(NCCc2cccnc2)cc2cccnc12 | 52 | 11 | x | -1 | -5 | 49* | 5
COc1ccc(N2C(=O)CSC2c2ccc(F)cc2)cc1 (configuration not stated) | x | -2 | -1 | -1 | -2 | 1 | x
COc1ccc(CN(C)C[C@@H]2Oc3ccc(NS(=O)(=O)c4cccs4)cc3CC(=O)N([C@H](C)CO)C[C@@H]2C)cc1 | x | x | x | x | x | 0 | x
COc1ccc(OC)c(Nc2cc3ccccc3c(=O)[nH]2)c1 | 31 | 33* | x | 2 | 23 | 99* | 23
O=[N+]([O-])c1ccccc1N/N=C/c1cccc(O)c1O | x | -17 | 11 | -1 | 3 | 0 | x
COc1ccc(NC(=O)N(C)C[C@@H]2OCCCC[C@@H](C)Oc3ccc(NC(=O)NC(C)C)cc3C(=O)N([C@@H](C)CO)C[C@H]2C)cc1 | x | x | x | x | x | 2 | x
O=[N+]([O-])c1cccc(-c2n[nH]c(=S)n2Cc2ccccc2)c1 | u | 2 | 0 | -2 | x | x | x
O=C(c1cccc(-n2cccc2)c1)N1CCN(S(=O)(=O)c2ccccc2)CC1 | 4 | -2 | x | 1 | 5 | 51* | 3
SMILES | ALR H2O2 inh | N-glyco inh | NSD2 inh | CDK5 inh | SUMO Mot1 rescue | Casp6 inh | CASP1 counter | others
Cc1cc2ccccn2c1C(=S)NC(=O)c1ccccc1 | x | -1 | 55* | -1 | -1 | 3 | x | Alpha artifact=10µM*
COc1ccc(C(=O)OCC(=O)Nc2ncc([N+](=O)[O-])s2)cc1OC | 48 | -2 | -2 | -2 | -11 | 57* | -2
CC(C)CC#Cc1ccc2c(c1)O[C@H](CN(C)C(=O)Cc1ccccc1)[C@H](C)CN([C@H](C)CO)S2(=O)=O | x | x | x | x | x | 1 | x
Cc1ccccc1S(=O)(=O)N1C[C@H](O)COC[C@H]2O[C@H](CC(=O)NCCc3ccccc3)CC[C@@H]21 | x | x | x | x | x | -1 | x
COCC#Cc1ccc2c(c1)O[C@@H](CN(C)S(=O)(=O)c1ccc(OC)cc1)[C@H](C)CN([C@H](C)CO)S2(=O)=O | x | x | x | x | x | -1 | x
C[C@H]1CN([C@@H](C)CO)C(=O)c2c(c3ccccc3n2C)-c2ccccc2CO[C@@H]1CN(C)CC1CC1 | x | x | x | x | x | 2 | x
COc1ccccc1NC(=O)COC(=O)c1ccc([N+](=O)[O-])s1 | x | 3 | 1 | 1 | -1 | 87* | 0
COc1cc(-c2ccc(Nc3ccccc3C(=O)O)c(OC)c2)ccc1Nc1ccccc1C(=O)O | x | -8 | 80* | 0 | x | 40* | -3
Cc1noc(C)c1NC(=O)N(C)C[C@@H]1Oc2c(NS(C)(=O)=O)cccc2C(=O)N([C@H](C)CO)C[C@H]1C | x | x | x | x | x | -2 | x
N#C/C(=C\c1cccc(O)c1)C(=O)N1CCCCC1 | x | 1 | 3 | -1 | 8 | -2 | x
O=C(NCc1ccc(Cl)cc1)c1ccc(CNc2c(N3CCCC3)c(=O)c2=O)cc1 | x | -1 | x | 0 | x | 4 | x
O=C1C=C(N2CCCCC2)c2ccccc2C1=O | -4 | -21 | 114* | x | -26 | 100* | x | Alpha artifact=0%
COc1ccc(S(=O)(=O)Nc2ccc3c(c2)C(=O)N([C@H](C)CO)C[C@@H](C)[C@@H](CN(C)C(=O)NC2CCCCC2)OCCCC[C@@H](C)O3)cc1 | x | x | x | x | x | 1 | x
CN1CCC(=NNC(=O)c2cn(-c3ccccc3)nc2-c2ccccc2)CC1 | 2 | -1 | 53* | -1 | 16 | 2 | x | Alpha artifact=1%
O=C1Nc2ccccc2/C1=C/c1ccc([N+](=O)[O-])cc1 | -6 | 12 | -2 | 1 | 477* | 2 | x | Mot1 SUMO dose=0
O=c1c(CO)cc(CO)cc(CO)c1O | 10 | 1 | 0 | 0 | -8 | 71* | 0
COc1ccc(NC(=O)CSc2nnc(-c3ccncc3)o2)c(OC)c1 | -34 | 1 | -1 | -1 | 16 | 0 | x
COc1ccc(/C=N/NC(=O)c2ccc(C)cc2)cc1CN1CCN(c2ccc(F)cc2)CC1 | x | 1 | 14 | 1 | 350 | 6 | x
CCOC(=O)C1CCN(C(=O)c2sccc2Cl)CC1 | -5 | 0 | -2 | -2 | 567* | 0 | x | Mot1 SUMO dose=1
CCN(CC)CCCN(Cc1cc2cc(OC)ccc2[nH]c1=O)C(=O)Nc1ccc(F)cc1 | -25 | -2 | 86* | 0 | 463* | x | x | Mot1 SUMO dose=0;Alpha artifact=-8%
